Assay outcomes (PubChem BioAssay)
NPC1 prom act = NPC1 promoter activation; Huh7 NPC1 promoter luciferase reporter, 24 h; 320,000 compounds, 2.4% hits; Potency, µM (highest dose often 9.22 µM), for inactives: at the top dose activation, actives largely listed as activators; further: % of control where 0% means no effect; nearly all actives have a fitted effect of over 60% in size
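In 1536-well qHTS, Huh7 cells harboring an NPC1 promoter–luciferase construct received compound for 24 h; activation was quantified by luminescence following luciferase reagent addition.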
uPA generation = cell surface uPA generation inhibition; cell surface uPA generation assay, qHTS; Potency, µM (top dose mostly 38.3 µM), for inactives: at the top dose activity change, negative = inhibition, hits mostly inhibitors; 330,000 compounds, 0.31% hits; AID 540303; active means well fitted inhibition curve with a large enough effect; inconclusive means small, poorly fitted or top-dose-only effect; inactive means no such curve, though single readings can be large or run the other way; tested in mouse RAW 264.7 cells; further: on the % scale 0 is the no-effect control and ±100 the full control effect; nearly all actives have a fitted effect of over 55% in size
Rab9 promoter act = Rab9 promoter activation. Huh7 Rab9 promoter-luciferase reporter, luminescence, 24 h. Potency, µM (highest dose often 9.22 µM), for the others: top-dose activation, negative = inhibition, actives largely listed as activators. 320,000 compounds, 2.8% hits. AID 485297; further: % of control where 0% means no effect; nearly all actives have a fitted effect of over 60% in size
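Huh7 cells stably carrying Rab9 promoter–luciferase reporter, plated 1500 cells/well, compound added after 2 h and incubated 24 h at 37 °C; luciferase luminescence then read after 10 min with detection reagent.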
FLuc counter = inhibits or activates purified firefly luciferase, miR-21 counter-screen | purified FLuc, Km substrates, luminescence inhibition | P08659 | Potency, µM (titrated, usually from 57.5 µM), for the others: at the top dose activity change, negative = inhibition, most hits filed as inhibitors | 360,000 compounds, 6.9% hits;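 further: plate controls were vehicle for no effect and reference inhibitor for full effect; nearly all actives have a fitted effect of over 55% in size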
Target sequence (P08659 whole entry, looked up): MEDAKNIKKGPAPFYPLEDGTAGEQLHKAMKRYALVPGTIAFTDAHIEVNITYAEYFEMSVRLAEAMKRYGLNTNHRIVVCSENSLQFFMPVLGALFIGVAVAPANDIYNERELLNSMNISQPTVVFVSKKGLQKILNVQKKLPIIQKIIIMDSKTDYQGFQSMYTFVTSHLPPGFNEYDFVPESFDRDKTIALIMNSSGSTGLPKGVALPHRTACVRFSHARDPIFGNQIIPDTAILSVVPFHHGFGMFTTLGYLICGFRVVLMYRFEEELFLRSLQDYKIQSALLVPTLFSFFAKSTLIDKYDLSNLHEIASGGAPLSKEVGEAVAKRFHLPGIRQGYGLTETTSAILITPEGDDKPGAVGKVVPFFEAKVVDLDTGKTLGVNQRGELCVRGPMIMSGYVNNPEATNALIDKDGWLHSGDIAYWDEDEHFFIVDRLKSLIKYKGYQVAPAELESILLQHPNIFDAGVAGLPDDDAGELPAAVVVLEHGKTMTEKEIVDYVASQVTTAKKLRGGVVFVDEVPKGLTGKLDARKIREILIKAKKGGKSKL
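Purified P. pyralis luciferase, 10 nM final, with Km-level 10 uM D-luciferin and 10 uM ATP in 50 mM Tris acetate pH 7.5, 10 mM Mg acetate, 0.01% Tween-20, 0.05% BSA; 6-point qHTS titration about 60 µM downward; luminescence read.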
SMN2 splice enh = enhancers of SMN2 splice variant expression | HEK293 SMN2-luciferase splicing reporter, luminescence, 30-36 h | 210,000 compounds, 2.8% hits | Potency, µM (series often up to 46.1 µM), for inactives: at the highest dose activity change, positive = activation, most hits filed as activators; further: % of control where 0% means no effect; nearly all actives have a fitted effect of over 55% in size
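HEK293 cells carry an SMN2 minigene-luciferase reporter in which exon 7 inclusion puts luciferase in frame. Cells were seeded at 2000 cells/well, attached for 10-12 hours, then exposed to compounds for 30-36 hours at 37C before ONE-Glo luminescence.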
ELG1 genotox = induces genotoxicity in HEK293T cells with luciferase-tagged ELG1; HEK293T ELG1-luciferase reporter, luminescence, 16 h; Potency, µM (titrated, usually from 46 µM), for the others: at the highest dose activity change, positive = activation, usual class: activators; 330,000 compounds, 1.3% hits; further: % of control where 0% means no effect; nearly all actives have a fitted effect of over 60% in size
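HEK293T cells expressing luciferase-tagged ELG1 were exposed to compound or DMSO vehicle for 16 hr at 37 °C and 5% CO2. Luciferase activity was then measured with ONE-Glo after 30 min at room temperature.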
Active calls of the source: *; u = inconclusive; x = not tested or not shown; ! = a repeat was not active; [ ] = remark or other dose. Shown are actives, neighbours in structure and some others; about 7.3% of the full set was active somewhere. Unless noted, the call rests on the fitted dose curve; in most records, active means well fitted curve in the direction sought with a large enough effect; inconclusive means small, poorly fitted or top-dose-only effect, or another doubt; inactive means no such curve, though single readings can be large; an effect the other way counts as inactive or inconclusive. Potency means the concentration at half of the fitted maximal effect.

SMILES	NPC1 prom act	uPA generation	Rab9 promoter act	FLuc counter	SMN2 splice enh	ELG1 genotox
COc1ccc([C@H]2[C@H](C(=O)OC(C)(C)C)N3N=Cc4ccccc4C3C23C(=O)c2ccccc2C3=O)c(OC)c1 (some centres not stated)	2.8%	-1.6%	1.3%	u	7.2%	-3.8%
O=C(Nc1nnc(S(=O)(=O)Nc2ccccc2)s1)c1ccccc1Cl	-2.6%	0.9%	-2.3%	9.53µM*!	x	3.4%
Clc1ccc(-c2ccc(CNCc3ccccn3)o2)cc1	u	-25.1%	24.0%	15.1µM*	x	4.1%
Cn1c(SCC(=O)c2ccccc2)nnc1-c1cnccn1	u	0.5%	3.16µM*	u	23.8%	u
c1ccc(-c2ccc(-c3cn4c(n3)CCC4)cc2)cc1	0.447µM*	-10.3%	u	0.849µM*	27.4%	u
O=C1CC(c2ccccc2)CC(O)=C1C=Nc1ccccc1 (configuration not stated)	-3.9%	-8.9%	1.3%	16.9µM*	-3.7%	-0.1%
CCc1ccc(-c2ccc(SCc3ccccn3)nn2)cc1	3.16µM*	-3.2%	u	8.49µM*	u	u
CC(=O)Nc1nc2c(F)cccc2s1	x	-0.2%	x	x	x	x
CCCCC[C@H](O)/C=C/[C@H]1OC(O)C[C@H](O)[C@@H]1C/C=C\CC(=O)O (some centres not stated)	x	x	x	x	0.5%	x
CS/C(N)=N/N=C/c1cc(Br)cc(Br)c1O	-1.5%	-2.9%	2.0%	26.9µM*	x	3.0%
COc1ccc(-n2cc(CNCCCn3ccnc3)c(-c3cccc(F)c3)n2)cc1	-2.2%	-18.1%	-11.4%	u	x	2.0%
Cc1nc(NC2CCCCC2)c2nc(-c3ccccc3)n(CCCN3CCCCC3C)c2n1 (configuration not stated)	x	x	x	x	-24.1%	x
Brc1c(-c2ccc3c(c2)OCO3)nc2ncccn12	16.2%	-8.8%	u	23.9µM*	x	u
COc1cc2[nH]c(=O)n(Cc3ccc(C(=O)N4CCN(c5cccc(C)c5C)CC4)cc3)c(=O)c2cc1OC	x	x	x	-5.2%	2.2%	x
Cn1nnnc1SCc1cccc(CSc2nnnn2C)n1	0.6%	x	5.4%	7.0%	13.6%	u
Cc1ccc(CN2C(=O)c3ccccc3Sc3ccc(C(=O)OCc4ccco4)cc32)cc1	x	x	x	-2.7%	x	x
COc1cccc([C@@H]2Oc3ccc(OC)cc3C[C@H]2OC(=O)NCc2ccco2)c1	x	x	x	x	4.7%	x
Nc1nonc1-c1noc(N2CCCCC2)n1	-1.6%	-3.8%	u	19µM*	13.7%	u
CCOc1ccc(CNS(=O)(=O)c2cccs2)cc1OCC	-4.6%	6.7%	0.0%	-0.5%	x	-0.6%
Cc1ccc(NC(=O)c2ccco2)c([N+](=O)[O-])c1	2.82µM*	-9.3%	2.82µM*	u	22.4µM*	u
Nc1ccc2nc(SCc3ccccc3F)sc2c1	25.9%	-5.7%	u	1.69µM*	x	u
COc1ccc(C2=NN(C(C#N)c3ccc(OC)c(OC)c3)C(c3ccccc3)C2)cc1 (configuration not stated)	14.4%	-7.9%	u	12µM*	94.5%	5.8µM*
CC(=O)c1c(C)nn(-c2ccccc2)c1C	-0.7%	-5.5%	-5.7%	1.5%	x	-0.5%
Cc1cccc(NC(=O)C2C3C=CC(O3)C2C(=O)O)c1 (configuration not stated)	-0.7%	x	0.7%	-2.0%	x	-6.5%
Oc1c(C(c2cccs2)N2CCN(c3ccccc3)CC2)ccc2cccnc12 (configuration not stated)	x	x	x	u	-79.7%	x
SMILES	NPC1 prom act	uPA generation	Rab9 promoter act	FLuc counter	SMN2 splice enh	ELG1 genotox
Cc1cc(C)n(CC(C)NCc2cn[nH]c2-c2ccc(C)c(C)c2)n1 (configuration not stated)	-2.4%	2.8%	-8.5%	-10.9%	8.4%	-3.9%
Cn1c(SCC(=O)c2ccccc2)nnc1-c1cccs1	3.16µM*	-16.5%	2.82µM*	12µM*	x	u
COc1ccc(CCC(=O)Nc2nc3ccccc3[nH]2)cc1OC	8.1%	0.1%	12.2%	1.4%	9.2%	10.8%
Cc1cccc(C(=O)O/N=C2\CCS(=O)(=O)c3sccc32)c1	4.5%	-1.5%	3.0%	3.38µM*	-7.8%	0.5%
CCOC(=O)CN1N=C(/C=C/c2ccc(OCC)cc2)CCC1=O	7.2%	0.4%	26.0%	-15.0%	-5.1%	-0.5%
COc1cc2c(C(=O)N3CCN(c4ccc(C)cc4)C(C)C3)cn(CC(C)C)c(=O)c2cc1OC (configuration not stated)	x	x	x	0.9%	-1.9%	x
Cc1ccc(NC(=O)C(=O)NCCCN2CCCC2=O)cc1	2.24µM*	u	1.41µM*	12µM*	x	2.06µM*
Cc1ccc(-c2ocnc2C(=O)Nc2ccccc2NC(=O)c2ccccn2)cc1	-0.1%	-0.6%	1.4%	15.1µM*	x	-18.7%
O=C(N/N=C/c1cccc(C(F)(F)F)c1)c1ccc(O)cc1	-2.6%	-12.3%	13.7%	16.9µM*	10.6%	6.5%
COc1cccc(C(=O)Nc2ccc(NC(=O)c3ccc(C(C)(C)C)cc3)cc2)c1	x	x	x	1.3%	-13.9%	x
O=C(c1ccccc1)N1CCSc2sccc2C1=O	u	-26.7%	u	23.9µM*	-13.8%	-12.1%
CSc1ccc(CNc2ccccn2)cc1	u	0.1%	u	15.1µM*	12.1%	u
Nc1nc(-c2ccc(Br)cc2)cs1	u	-0.9%	u	19µM*	u	u
CCOc1ccccc1NC(=S)N1CCC(c2nc3ccccc3o2)CC1	-2.0%	-19.9%	-7.1%	0.8%	-8.7%	-3.4%
CSc1ccccc1OCc1cc(C(=O)N2CCSCC2)no1	2.24µM*	-0.6%	1.41µM*	u	x	-4.0%
Cc1nc(N)nc2ccccc12	x	x	x	x	1.9%[9.22 µM]	x
O=C(N[C@H]1CC1c1ccccc1)c1ccc([N+](=O)[O-])cc1 (some centres not stated)	1.12µM*	-22.6%	0.708µM*	5.36µM*	x	u
CCOc1ccc(N=C(/C(C(=O)C(=O)N2CCOCC2)=C(/O)c2ccccc2)c2ccccc2)cc1	3.98µM*	-21.2%	u	u	x	u
COC(=O)c1cc(C(=O)N2CCN(c3ccccc3OC)CC2)cc([N+](=O)[O-])c1	-4.5%	-18.3%	-12.1%	21.3µM*	x	-0.3%
CCCSc1nnc2n(-c3cccc(C)c3)c(=O)c3c4c(sc3n12)CCCC4	x	x	x	-3.0%	-4.2%	x
CCn1c(SCC(=O)N/N=C/c2ccc(OC)c(OC)c2)nc2ccccc21	1.1%	x	-1.6%	16.9µM*	4.2%	6.2%
